# Where a chain is given by its changes, count along the chain named.
# Key:
# Experiment in all cases: PBM; 200 nM protein, PBS
# Details in all cases: dsDNA, one strand shown
# PAX4 [1] = target: T1, PAX4 (Homo sapiens, UniProt O43316 9-242, R200K)
# T1 sequence: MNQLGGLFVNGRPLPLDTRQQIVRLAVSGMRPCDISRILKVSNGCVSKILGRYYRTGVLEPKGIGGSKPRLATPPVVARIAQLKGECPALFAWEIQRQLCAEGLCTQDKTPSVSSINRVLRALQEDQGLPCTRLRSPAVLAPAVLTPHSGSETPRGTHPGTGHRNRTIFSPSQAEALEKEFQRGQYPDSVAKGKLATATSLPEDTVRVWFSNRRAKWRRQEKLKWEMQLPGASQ
# PAX4 [2] = target: T2, PAX4 (Homo sapiens, UniProt O43316 9-242)
# T2 sequence: T1 sequence with K192R
# PAX4 [3] = target: T3, PAX4 (Homo sapiens, UniProt O43316 9-242, R200Q)
# T3 sequence: T1 sequence with K192Q
# PAX4 [4] = target: T4, PAX4 (Homo sapiens, UniProt O43316 9-242, F177V)
# T4 sequence: T1 sequence with F169V, K192R
# PAX4 [5] = target: T5, PAX4 (Homo sapiens, UniProt O43316 9-242, F177Y)
# T5 sequence: T1 sequence with F169Y, K192R
# PAX4 [6] = target: T6, PAX4 (Homo sapiens, UniProt O43316 9-242, R227W)
# T6 sequence: T1 sequence with K192R, R219W
# CRX = CRX (Homo sapiens, UniProt O43186 26-111, R41L)
# PRRX1 [7] = target: PRRX1 (Homo sapiens, UniProt P54821 80-166, F113S)
# HOXB6 [8] = target: HOXB6 (Homo sapiens, UniProt P17509 132-218, K202E)
# HOXA2 [9] = target: HOXA2 (Homo sapiens, UniProt O43364 129-215, R185T)
# HOXA2 [10] = target: HOXA2 (Homo sapiens, UniProt O43364 129-215, R185K)
# PROP1 [11] = target: PROP1 (Homo sapiens, UniProt O75360 56-141)
# PROP1 [12] = target: PROP1 (Homo sapiens, UniProt O75360 56-141, R99H)
# PROP1 [13] = target: PROP1 (Homo sapiens, UniProt O75360 56-141, F88S)
# HOXA2 [14] = target: HOXA2 (Homo sapiens, UniProt O43364 129-215, Y150S)
# PRRX1 [15] = target: PRRX1 (Homo sapiens, UniProt P54821 80-166)
# HOXA2 [16] = target: HOXA2 (Homo sapiens, UniProt O43364 129-215)
# HOXB6 [17] = target: HOXB6 (Homo sapiens, UniProt P17509 132-218)
# Chain of HOXB6 (Homo sapiens, UniProt P17509 132-218) (P17509 132-218): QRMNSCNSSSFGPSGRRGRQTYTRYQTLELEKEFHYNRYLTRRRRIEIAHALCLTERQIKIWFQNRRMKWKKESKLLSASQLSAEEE
# Chain of CRX (O43186 26-111 R41L): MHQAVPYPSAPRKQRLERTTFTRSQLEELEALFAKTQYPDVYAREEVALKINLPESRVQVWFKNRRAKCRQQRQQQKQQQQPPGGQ
# Chain of HOXA2 (Homo sapiens, UniProt O43364 129-215, Y150S) (O43364 129-215 Y150S): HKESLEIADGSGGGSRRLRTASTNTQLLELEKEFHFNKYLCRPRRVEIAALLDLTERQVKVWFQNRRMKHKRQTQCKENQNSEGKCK
# Chain of PROP1 (Homo sapiens, UniProt O75360 56-141, R99H) (O75360 56-141 R99H): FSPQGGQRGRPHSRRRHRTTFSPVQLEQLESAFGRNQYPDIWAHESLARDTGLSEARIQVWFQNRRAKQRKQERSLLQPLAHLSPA
# Chain of PROP1 (Homo sapiens, UniProt O75360 56-141, F88S) (O75360 56-141 F88S): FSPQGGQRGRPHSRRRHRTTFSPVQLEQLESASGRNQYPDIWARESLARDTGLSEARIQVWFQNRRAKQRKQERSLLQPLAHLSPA
# Chain of HOXA2 (Homo sapiens, UniProt O43364 129-215, R185T) (O43364 129-215 R185T): as the sequence (O43364 129-215 Y150S) above, with S22Y, R57T counted along it
# Chain of HOXB6 (Homo sapiens, UniProt P17509 132-218, K202E) (P17509 132-218 K202E): as the sequence (P17509 132-218) above, with K71E counted along it
# Chain of PRRX1 (Homo sapiens, UniProt P54821 80-166) (P54821 80-166): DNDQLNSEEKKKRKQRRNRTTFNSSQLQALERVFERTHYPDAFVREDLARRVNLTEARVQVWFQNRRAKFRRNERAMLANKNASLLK
# Chain of HOXA2 (Homo sapiens, UniProt O43364 129-215, R185K) (O43364 129-215 R185K): as the sequence (O43364 129-215 Y150S) above, with S22Y, R57K counted along it
# Chain of HOXA2 (Homo sapiens, UniProt O43364 129-215) (O43364 129-215): as the sequence (O43364 129-215 Y150S) above, with S22Y counted along it
# Chain of PRRX1 (Homo sapiens, UniProt P54821 80-166, F113S) (P54821 80-166 F113S): as the sequence (P54821 80-166) above, with F34S counted along it
# Chain of PROP1 (Homo sapiens, UniProt O75360 56-141) (O75360 56-141): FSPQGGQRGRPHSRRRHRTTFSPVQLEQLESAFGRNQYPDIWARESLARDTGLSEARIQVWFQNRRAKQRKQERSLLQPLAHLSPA
sequence,measurement,setting,value
CGCGCGCC,binding signal,PAX4 [1],"9.3 upbm affinity estimate (log intensity, higher = more binding, comparable within an allelic series)"
same,binding signal,PAX4 [2],"9.28 upbm affinity estimate (log intensity, higher = more binding, comparable within an allelic series)"
same,binding signal,PAX4 [3],"9.36 upbm affinity estimate (log intensity, higher = more binding, comparable within an allelic series)"
same,binding signal,PAX4 [4],"9.21 upbm affinity estimate (log intensity, higher = more binding, comparable within an allelic series)"
same,binding signal,PAX4 [5],"9.31 upbm affinity estimate (log intensity, higher = more binding, comparable within an allelic series)"
same,binding signal,PAX4 [6],"9.28 upbm affinity estimate (log intensity, higher = more binding, comparable within an allelic series)"
GCCAGAGC,binding signal,PAX4 [1],"9.17 upbm affinity estimate (log intensity, higher = more binding, comparable within an allelic series)"
same,binding signal,PAX4 [2],"9.13 upbm affinity estimate (log intensity, higher = more binding, comparable within an allelic series)"
same,binding signal,PAX4 [3],"9.26 upbm affinity estimate (log intensity, higher = more binding, comparable within an allelic series)"
same,binding signal,PAX4 [4],"9.3 upbm affinity estimate (log intensity, higher = more binding, comparable within an allelic series)"
same,binding signal,PAX4 [5],"9.28 upbm affinity estimate (log intensity, higher = more binding, comparable within an allelic series)"
same,binding signal,PAX4 [6],"9.34 upbm affinity estimate (log intensity, higher = more binding, comparable within an allelic series)"
ATGAATTA,binding signal,PAX4 [1],"11.7 upbm affinity estimate (log intensity, higher = more binding, comparable within an allelic series)"
same,binding signal,PAX4 [2],"12.2 upbm affinity estimate (log intensity, higher = more binding, comparable within an allelic series)"
same,binding signal,PAX4 [3],"11.8 upbm affinity estimate (log intensity, higher = more binding, comparable within an allelic series)"
same,binding signal,PAX4 [4],"10.7 upbm affinity estimate (log intensity, higher = more binding, comparable within an allelic series)"
same,binding signal,PAX4 [5],"11.2 upbm affinity estimate (log intensity, higher = more binding, comparable within an allelic series)"
same,binding signal,PAX4 [6],"11 upbm affinity estimate (log intensity, higher = more binding, comparable within an allelic series)"
CCAAGTCC,binding signal,PAX4 [1],"9.27 upbm affinity estimate (log intensity, higher = more binding, comparable within an allelic series)"
same,binding signal,PAX4 [2],"9.3 upbm affinity estimate (log intensity, higher = more binding, comparable within an allelic series)"
same,binding signal,PAX4 [3],"9.4 upbm affinity estimate (log intensity, higher = more binding, comparable within an allelic series)"
same,binding signal,PAX4 [4],"9.27 upbm affinity estimate (log intensity, higher = more binding, comparable within an allelic series)"
same,binding signal,PAX4 [5],"9.25 upbm affinity estimate (log intensity, higher = more binding, comparable within an allelic series)"
same,binding signal,PAX4 [6],"9.38 upbm affinity estimate (log intensity, higher = more binding, comparable within an allelic series)"
GGAAAATA,binding signal,PAX4 [1],"10.5 upbm affinity estimate (log intensity, higher = more binding, comparable within an allelic series)"
same,binding signal,PAX4 [2],"10.7 upbm affinity estimate (log intensity, higher = more binding, comparable within an allelic series)"
same,binding signal,PAX4 [4],"10.1 upbm affinity estimate (log intensity, higher = more binding, comparable within an allelic series)"
same,binding signal,PAX4 [5],"10.1 upbm affinity estimate (log intensity, higher = more binding, comparable within an allelic series)"
GCGAATTA,binding signal,PAX4 [1],"11.6 upbm affinity estimate (log intensity, higher = more binding, comparable within an allelic series)"
same,binding signal,PAX4 [2],"12.1 upbm affinity estimate (log intensity, higher = more binding, comparable within an allelic series)"
same,binding signal,PAX4 [3],"11.5 upbm affinity estimate (log intensity, higher = more binding, comparable within an allelic series)"
same,binding signal,PAX4 [4],"10.3 upbm affinity estimate (log intensity, higher = more binding, comparable within an allelic series)"
same,binding signal,PAX4 [5],"10.8 upbm affinity estimate (log intensity, higher = more binding, comparable within an allelic series)"
same,binding signal,PAX4 [6],"10.8 upbm affinity estimate (log intensity, higher = more binding, comparable within an allelic series)"
CGTATTAA,binding signal,PAX4 [1],"11.8 upbm affinity estimate (log intensity, higher = more binding, comparable within an allelic series)"
same,binding signal,PAX4 [2],"12.2 upbm affinity estimate (log intensity, higher = more binding, comparable within an allelic series)"
same,binding signal,PAX4 [3],"11.5 upbm affinity estimate (log intensity, higher = more binding, comparable within an allelic series)"
same,binding signal,PAX4 [4],"10.5 upbm affinity estimate (log intensity, higher = more binding, comparable within an allelic series)"
same,binding signal,PAX4 [5],"11 upbm affinity estimate (log intensity, higher = more binding, comparable within an allelic series)"
same,binding signal,PAX4 [6],"11 upbm affinity estimate (log intensity, higher = more binding, comparable within an allelic series)"
same,binding signal,CRX,"11.2 upbm affinity estimate (log intensity, higher = more binding, comparable within an allelic series)"
AAGCGCTT,binding signal,PAX4 [1],"9.65 upbm affinity estimate (log intensity, higher = more binding, comparable within an allelic series)"
same,binding signal,PAX4 [2],"9.81 upbm affinity estimate (log intensity, higher = more binding, comparable within an allelic series)"
same,binding signal,PAX4 [3],"9.56 upbm affinity estimate (log intensity, higher = more binding, comparable within an allelic series)"
same,binding signal,PAX4 [4],"9.61 upbm affinity estimate (log intensity, higher = more binding, comparable within an allelic series)"
same,binding signal,PAX4 [5],"9.5 upbm affinity estimate (log intensity, higher = more binding, comparable within an allelic series)"
same,binding signal,PAX4 [6],"9.68 upbm affinity estimate (log intensity, higher = more binding, comparable within an allelic series)"
AGGTTGCC,binding signal,PAX4 [1],"9.39 upbm affinity estimate (log intensity, higher = more binding, comparable within an allelic series)"
same,binding signal,PAX4 [2],"9.33 upbm affinity estimate (log intensity, higher = more binding, comparable within an allelic series)"
same,binding signal,PAX4 [3],"9.49 upbm affinity estimate (log intensity, higher = more binding, comparable within an allelic series)"
same,binding signal,PAX4 [4],"9.35 upbm affinity estimate (log intensity, higher = more binding, comparable within an allelic series)"
same,binding signal,PAX4 [5],"9.33 upbm affinity estimate (log intensity, higher = more binding, comparable within an allelic series)"
same,binding signal,PAX4 [6],"9.35 upbm affinity estimate (log intensity, higher = more binding, comparable within an allelic series)"
GCCGCGCC,binding signal,PAX4 [1],"9.1 upbm affinity estimate (log intensity, higher = more binding, comparable within an allelic series)"
same,binding signal,PAX4 [2],"9.1 upbm affinity estimate (log intensity, higher = more binding, comparable within an allelic series)"
same,binding signal,PAX4 [3],"9.18 upbm affinity estimate (log intensity, higher = more binding, comparable within an allelic series)"
same,binding signal,PAX4 [4],"9.12 upbm affinity estimate (log intensity, higher = more binding, comparable within an allelic series)"
same,binding signal,PAX4 [5],"9.11 upbm affinity estimate (log intensity, higher = more binding, comparable within an allelic series)"
same,binding signal,PAX4 [6],"9.16 upbm affinity estimate (log intensity, higher = more binding, comparable within an allelic series)"
TAGTATAA,binding signal,PAX4 [1],"10.7 upbm affinity estimate (log intensity, higher = more binding, comparable within an allelic series)"
same,binding signal,PAX4 [2],"10.8 upbm affinity estimate (log intensity, higher = more binding, comparable within an allelic series)"
same,binding signal,PAX4 [3],"10.8 upbm affinity estimate (log intensity, higher = more binding, comparable within an allelic series)"
same,binding signal,PAX4 [6],"10.5 upbm affinity estimate (log intensity, higher = more binding, comparable within an allelic series)"
AGCCTGAG,binding signal,PRRX1 [7],"9.28 upbm affinity estimate (log intensity, higher = more binding, comparable within an allelic series)"
same,binding signal,HOXB6 [8],"8.98 upbm affinity estimate (log intensity, higher = more binding, comparable within an allelic series)"
same,binding signal,HOXA2 [9],"7.3 upbm affinity estimate (log intensity, higher = more binding, comparable within an allelic series)"
same,binding signal,HOXA2 [10],"10.4 upbm affinity estimate (log intensity, higher = more binding, comparable within an allelic series)"
same,binding signal,PROP1 [11],"6.61 upbm affinity estimate (log intensity, higher = more binding, comparable within an allelic series)"
same,binding signal,PROP1 [12],"6.62 upbm affinity estimate (log intensity, higher = more binding, comparable within an allelic series)"
same,binding signal,PROP1 [13],"6.73 upbm affinity estimate (log intensity, higher = more binding, comparable within an allelic series)"
same,binding signal,HOXA2 [14],"10.5 upbm affinity estimate (log intensity, higher = more binding, comparable within an allelic series)"
same,binding signal,PRRX1 [15],"9.12 upbm affinity estimate (log intensity, higher = more binding, comparable within an allelic series)"
same,binding signal,HOXA2 [16],"7.33 upbm affinity estimate (log intensity, higher = more binding, comparable within an allelic series)"
same,binding signal,HOXB6 [17],"8.88 upbm affinity estimate (log intensity, higher = more binding, comparable within an allelic series)"

# — paper PMC11006913
